These results are taken from PubChem BioAssay.

Unmarked numbers belong to inactive results. Active and inactive are the calls of the source. Rule as the data show it: active = fold change permeability below about 0.7 or above about 1.3; inactive = in between.

This test in a line: modulators of brain endothelial barrier permeability, primary screen, cell-based, FITC-avidin fluorescence, HTS (AID 1963498). Also: test concentration not given here. The conditions noted are these: actives lie on both sides.
Regarding `NC1=NCC2c3ccccc3Cc3ccccc3N12` (centres undefined), the fold change permeability was 0.8.
The value for `Cc1c(C(C)C)c(=O)n(-c2ccc(S(=O)(=O)NCCOc3ccccc3)cc2)n1C` was 1.3 (active); that for `CC(C)(C)c1ccc(C(=O)CCCN2CCC(OC(c3ccccc3)c3ccccc3)CC2)cc1` was 1.6 (active); that for `C[C@H](NCCc1ccc(O)cc1)[C@H](O)c1ccc(O)cc1` was 0.7 (active).
The value for `CC(CCc1ccc(O)cc1)NCCc1ccc(O)c(O)c1` (centres undefined) was 1.2; that for `CCc1ccc(/C=C2/SC(=S)NC2=O)cc1` was 1.4 (active).
On to `COc1cc2c(cc1-c1c(C)noc1C)ncc1[nH]c(=O)n([C@H](C)c3ccccn3)c12`, for which the fold change permeability was 1.1.
For the molecule `O=C1CCc2cc(OCCCCc3nnnn3C3CCCCC3)ccc2N1`, the fold change permeability was 0.9.
Take `CC(C)(C)NCC(O)COc1nsnc1N1CCOCC1` (centres undefined): the fold change permeability was 1.4 (active).
The same measure for `C=C1C(=O)O[C@@H]2[C@H]3O[C@]3(C)CC/C=C(\C)CC[C@@H]12`: 1.3 (active); for `C[C@@H](c1nc(-c2ccc(C#N)cc2)cs1)[C@](O)(Cn1cncn1)c1cc(F)ccc1F`: 1.2.
The value for `Cn1c(=O)c2c(ncn2CC2OCCO2)n(C)c1=O` was 1; that for `COc1ccc(/C=C/C(=O)Nc2ccc(C(F)(F)F)cc2)cc1OC` was 1.6 (active).
Regarding `Cc1c(C(=O)N2CCOc3ccc(-c4ccc(N)nc4)cc3C2)ccc(S(C)(=O)=O)c1F`, the fold change permeability is 1.2.
On to `O=C(NCc1ccc(F)cc1)C1CCN(S(=O)(=O)c2cc(Cl)cc(Cl)c2)CC1`, for which the fold change permeability is 1.5 (active).
The same measure for `Cc1ccc(S(=O)(=O)Nc2ccccc2N2CCCCC2)s1`: 1; for `Cc1cc(C(=O)Cn2cc(C#N)ccc2=O)c(C)n1Cc1ccccc1`: 1.7 (active); for `CNCC(O)c1ccc(O)c(O)c1` (centres undefined): 0.8.
Consider `CCCCC1C(=O)N(c2ccccc2)N(c2ccccc2)C1=O`, for which the fold change permeability is 0.9.
As to `NCCCCN`, the fold change permeability was 0.9.
The value for `O=[N+]([O-])c1ccc(-c2nc(-c3ccc(F)cc3)c(-c3ccncc3)[nH]2)cc1` was 1.4 (active).
Turning to `CCN(CC)CCNC(=O)c1cc(Cl)c(N)cc1OC`, the fold change permeability was 0.9.
The same measure for `C[C@]12CC[C@@H]3c4ccc(O)cc4CC[C@H]3[C@@H]1[C@@H](O)[C@@H](O)[C@@H]2O`: 0.8; for `COc1nc(C)cnc1NS(=O)(=O)c1cccnc1-c1ccc(-c2nnco2)cc1`: 1.4 (active); for `COc1cc(C(C)=O)ccc1OCCCN1CCC(c2noc3cc(F)ccc23)CC1`: 1.3 (active).
The same measure for `O=C(CCCN1CCC(O)(c2cccc(C(F)(F)F)c2)CC1)c1ccc(F)cc1`: 1.6 (active).
The same measure for `NC(N)=N/N=C/c1c(Cl)cccc1Cl`: 1; for `CCCC(CCC)C(=O)O`: 1.1.
As for `N=C(N)SCCc1cnc[nH]1`, the fold change permeability was 0.7 (active).
The value for `N[C@H](C(=O)O)[C@H](O)C(=O)O` was 0.9; that for `Cn1cc(C(=O)OCC2CCN(CCNS(C)(=O)=O)CC2)c2ccccc21` was 1.
The same measure for `CCCCCCCC/C=C\CCCCCCCC(=O)O`: 0.9.
The value for `Cc1c(Cl)cccc1Nc1ncccc1C(=O)O` was 1.1; that for `CC(C)c1cc(/C=C(\C#N)C(=O)NCCCc2ccccc2)cc(C(C)C)c1O` was 0.8.
With `CCOc1cc(C(=O)Nc2ccc(Cl)c(-c3nc4ccccc4[nH]3)c2)cc(OCC)c1OCC`, the fold change permeability is 1.7 (active).
As to `COc1ccc(CCN(C)CCCC(C#N)(c2cc(OC)c(OC)c(OC)c2)C(C)C)cc1OC` (centres undefined), the fold change permeability is 0.9.
The same measure for `Cc1ccc(C(=O)Nc2cnc(N3CCC(C(N)=O)(N4CCCCC4)CC3)c(C(=O)O)c2)cc1`: 1; for `O=C(O)c1cc(=O)c2ccccc2[nH]1`: 1.6 (active); for `C1CCc2nnnn2CC1`: 1.3 (active).
